Bioassay records (PubChem)
This is a sample that favours compounds with a hit; in the whole collection about 2.4% have one here.
D2 antagonist = antagonists of human D2 dopamine receptor; inhibition, % at 10 µM; hit rate 2% among 340,000; HEK293 TREx D2 cells, calcium flux, dopamine EC80; AID 485344; in the data active means inhibition above about 30%; inactive means below that, where a call was filed
Target sequence (P14416 whole entry, looked up): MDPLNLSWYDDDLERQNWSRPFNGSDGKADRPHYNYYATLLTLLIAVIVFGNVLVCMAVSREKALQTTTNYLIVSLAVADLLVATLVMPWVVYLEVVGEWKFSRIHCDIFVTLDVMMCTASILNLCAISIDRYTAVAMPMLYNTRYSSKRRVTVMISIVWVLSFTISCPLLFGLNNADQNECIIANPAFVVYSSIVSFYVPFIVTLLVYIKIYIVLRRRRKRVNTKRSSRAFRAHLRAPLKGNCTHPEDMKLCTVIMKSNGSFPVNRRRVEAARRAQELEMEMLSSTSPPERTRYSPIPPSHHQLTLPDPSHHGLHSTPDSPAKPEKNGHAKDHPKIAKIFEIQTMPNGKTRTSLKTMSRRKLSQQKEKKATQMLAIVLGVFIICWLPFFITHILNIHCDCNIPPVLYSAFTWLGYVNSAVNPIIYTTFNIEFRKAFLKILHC
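Antagonism is scored as inhibition of an EC80 dopamine-evoked calcium signal in a force-coupled, tetracycline-inducible HEK293 T-REx D2 line, with compound present 180 s before agonist.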
D2 ag-1 = human D2 receptor agonism in beta-arrestin assay. P14416. hit rate 0.084% among 360,000. activation, % (no concentration beside the values). DiscoveRx PathHunter D2 beta-arrestin, luminescence, 90 min; 100% = 57 uM dopamine signal; in the data active means activation above about 40%
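Agonist mode: compounds alone added to overnight-plated D2 PathHunter cells for 90 min at 37 C, with 57 uM final dopamine (EC100) defining full response. Beta-arrestin recruitment detected by chemiluminescent reagent, read after 1 h at ambient temperature.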
D2 PAM-1 = positive allosteric modulators of human D2 dopamine receptor; potentiation, % (test concentration not listed); hit rate 0.23% among 360,000; DiscoveRx D2 beta-arrestin cells, luminescence, 90 min; 100% = 57 uM dopamine signal; in the data active means potentiation above about 50%
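PathHunter beta-arrestin assay in DiscoveRx D2 cells. Compounds were added with an EC20 of dopamine (50 nM final) for 90 min at 37 deg C. Luminescence was read 1 h after detection reagent, with 57 uM dopamine as the EC100 control.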
D2 PAM-2 = D2 dopamine receptor (human) potentiation | HEK293 T-REx D2, calcium flux, EC20 dopamine potentiation | potentiation, % at 10 µM | P14416 | hit rate 0.34% among 340,000;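 active means potentiation over 3 SD above the plate norm, cut at about 30% in these data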
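Using a no-wash calcium dye in inducible, force-coupled HEK293 Trex cells expressing D2, we tracked fluorescence each second for 180 s after compound, then for 180 s after EC20 dopamine to detect augmented signalling.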
D2 ag-2 = D2 dopamine receptor (human) agonism. HEK293 T-REx D2 cells, calcium flux agonist mode. AID 485358. activation, % at 2 µM. hit rate 0.53% among 340,000. P14416;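 active means activation over 3 SD above normal in the single-dose calcium agonist read, cut at about 30% in these data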
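Calcium-flux readout, 1 cycle/sec over 180 s following compound pin transfer, in inducible HEK293 Trex D2 cells (force-coupled); dopamine controls included. Positive calcium responses during this window marked compounds as potential agonists.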
A number is an active result; – = inactive; ? = inconclusive; · = no result given.

SMILES	D2 antagonist	D2 ag-1	D2 PAM-1	D2 PAM-2	D2 ag-2
C=CCc1ccc(OCCCNC2CCCC2)c(OC)c1	·	–	–	·	·
Cc1ccsc1/C=N/N=C/c1sccc1C	–	–	–	–	–
Cc1cc2nc(CCN(C(=S)NCC(C)C)C3CCCC3)[nH]c2cc1C	–	–	–	–	–
N#CC(C#N)=c1ccc2c(c1)N1C3=C(CCCC3)CC3CCCCC31N=2 (stereo not given)	–	–	71	–	–
COc1ccc(Br)cc1C1Nc2ccccc2C(=O)N1NC(=O)c1ccncc1 (stereo not given)	–	–	–	30	–
COc1ccc(C2CCCN2C(=O)c2cccs2)cc1 (stereo not given)	78	–	–	–	–
COc1ccc(CCN2C(=O)c3[nH]nc(-c4ccccc4O)c3C2c2cccc(OC)c2)cc1 (stereo not given)	·	·	·	–	–
CCN1CCN(c2nc(N(C)c3ccccc3)nc(N)c2[N+](=O)[O-])CC1	49.5	–	–	–	–
c1ccc(-c2csc3ncnc(N4CCN(Cc5ccc6c(c5)OCO6)CC4)c23)cc1	–	–	–	–	–
COc1cccc(NC(=S)N(CCCN2CCC(C)CC2)Cc2cccs2)c1	59.1	–	–	–	–
COc1ccccc1C(CNC(=O)c1ccco1)N1CCCC1 (stereo not given)	37	–	–	–	–
Cc1ccc(CN2CC[C@H]3C=CCc4cccc(c43)C2)cc1	57	–	–	–	–
CC1CCCCN1C(=O)C12CCC(C)(C(=O)C1)C2(C)C (stereo not given)	·	–	–	·	·
COc1ccc(OC)c(/C=N/NC(=O)CCCC(=O)Nc2cccc(Br)c2)c1	68	–	–	–	–
O=C(OCCN1C(=O)c2ccccc2C1=O)c1cc(S(=O)(=O)N2CCOCC2)ccc1Cl	–	–	–	–	–
COc1ccc(NC(=O)N2CCc3c(sc4c3CCCC4)C2c2ccc(F)cc2)cc1 (stereo not given)	·	·	·	–	·
COc1ccc(CCNC(=O)CSc2cn(Cc3ccccc3)c3ccccc23)cc1OC	–	–	–	–	–
COc1ccccc1NC(=O)c1oc2ccccc2c1NC(=O)Cc1ccccc1	·	·	·	–	–
COc1ccc(OCCCC(=O)Nc2nncs2)cc1	–	–	–	39	–
CCOC(=O)C1CCCN(CC(=O)Nc2c(C(=O)OC)[nH]c3ccccc23)C1 (stereo not given)	·	–	–	·	·
COc1ccc(C)cc1NC(=O)CNC(c1ccccc1)c1ccc(C)cc1 (stereo not given)	–	–	–	–	–
N/C(=N\OC(=O)c1ccco1)c1cccc([N+](=O)[O-])c1	–	?	81	–	–
CCCCN(C)CCCNC(=O)Cn1ncc2c3ccccc3n(Cc3ccccc3F)c2c1=O	·	·	·	–	–
Cc1ccc(N(CC(=O)Nc2cc(C)ccc2C)S(=O)(=O)c2c(C)noc2C)cc1	·	·	·	–	–
O=C(N/N=C/c1ccsc1)c1ccccn1	39	–	–	–	–
SMILES	D2 antagonist	D2 ag-1	D2 PAM-1	D2 PAM-2	D2 ag-2
CC1CCCCN1C(=O)Cn1nnc(-c2cccnc2)n1 (stereo not given)	31.9	–	–	–	–
COC(=O)c1cc(C(=O)OCC(=O)NNC(=O)c2cccs2)cc([N+](=O)[O-])c1	–	–	71	–	–
Cc1ccc(C)c(OCC(O)CN2CCN(CCN3C(=O)c4cccc5cccc(c45)C3=O)CC2)c1 (stereo not given)	–	–	–	–	–
CCCCN(C)CCCNC(=O)Cn1nc(CC)n2c(cc3sc(C)cc32)c1=O	·	·	·	·	–
Cc1cc(NC(=O)c2cc(-c3cccs3)nc3ccccc23)no1	37	–	–	–	–
CN(c1ccccc1C(=O)Nc1ccc2c(c1)OCO2)S(C)(=O)=O	–	–	–	38	–
Cc1ccc(C2=NC(c3ccccc3)=Nc3ccc(Cl)cc3N2)cc1	·	·	·	–	–
O=C(NCc1nnc(SCC(=O)N2CCCC2)o1)c1c(F)cccc1Cl	–	–	–	–	–
COC(=O)c1sccc1NC(=O)Nc1ccc(Cl)c(Cl)c1	43.9	–	–	–	–
Cc1nc(Oc2ccccc2)c2ccsc2n1	–	–	–	30	–
O=C(O)Cn1cc(/C=N/NC(=O)c2cc3cc(Br)ccc3o2)c2ccccc21	–	–	–	–	–
O=C(CSc1nnc(-c2cccc(F)c2)o1)N1CCCC1	32	–	–	–	–
CN(C)C(=O)c1cc(C(=O)Cc2ccccc2)c[nH]1	37	–	–	–	–
O=C(Cn1c(=O)n(Cc2ccco2)c(=O)c2sc3ccccc3c21)Nc1ccc(F)cc1F	·	·	·	·	–
CC1CCCCN1C(=O)c1cc(-c2ccc3c(c2)OCO3)on1 (stereo not given)	–	–	–	–	–
COc1cccc(CC(=O)Nc2ccccc2C(=O)N2CCOCC2)c1	–	–	–	–	–
Cc1cccc(C)c1NC(=O)CN1C(=O)S/C(=C\c2cccn2C)C1=O	30	–	–	–	–
CS(=O)(=O)N(CCc1ccccc1)CC(N)=O	31	–	–	–	–
Cc1cc(C)c2oc(-c3ccc(C)c(NC(=O)/C=C/c4ccco4)c3)nc2c1	·	·	·	–	–
O=C(NC(Cc1ccc2c(c1)OCO2)C(=O)N1CCCC1C(=O)O)c1ccccc1 (stereo not given)	34	–	–	–	–
O=C(COc1ccc(Cl)cc1)NCC(c1ccco1)S(=O)(=O)c1ccc(Cl)cc1 (stereo not given)	·	·	·	–	–
O=C(N1CCOCC1)N1CCC(n2nnc3cc(F)ccc32)CC1	·	–	–	–	·
O=C1CC(c2ccc(OCCCCCOc3ccc(C4CC(=O)NC4=O)cc3)cc2)C(=O)N1 (stereo not given)	36.6	–	–	–	–
Cc1ccccc1/C=N/NC(=O)c1cccnc1	–	–	–	–	–
O=C(Nc1ccccc1Cl)N1CCC2(CC1)Oc1ccccc1C(=O)N2Cc1ccc(F)cc1	·	·	·	–	–
COc1ccc(OC)c(NC(=O)CCN2CCN(Cc3ccccc3)CC2)c1	–	–	–	–	36.3
CCc1c(C)c2ccc(O)c(CN3CCN(c4cc(Cl)ccc4C)CC3)c2oc1=O	·	·	·	–	–
O=C1C2CCCCN2C(=O)N1CCCCN1CCN(c2ccccc2Oc2ccccc2)CC1 (stereo not given)	84	–	–	–	–
COCCNCCCOc1ccc(Br)cc1Cl	33	–	–	–	–
Cc1cccc(CSCCNC(=O)CSCc2ccc([N+](=O)[O-])cc2)c1	–	–	–	–	–
